Laboratory results published in PubChem BioAssay (NCATS).
Inconclusive results are not listed. Entries that show only a call come without a potency. Values without a mark were called inactive. Calls of active or inactive are those of the source. The call rests on the fitted dose curve; tested in HEK293 reporter line.

Assay: qHTS for Inhibitors of the Functional Ribonucleoprotein Complex (vRNP) of Lassa (LASV) Arenavirus: LASV Primary Screen - GLuc reporter signal (AID 1347082); further: nearly all actives have a fitted effect of over 60% in size
Conditions: LASV minigenome vRNP, Gaussia luciferase reporter; series mostly up to 57.5 µM

Compound	Potency
C/C=C(/C)C(=O)OC(C)(C)[C@@H]1Cc2c(ccc3ccc(=O)oc23)O1	inactive
CO[C@H]1C=CO[C@@]2(C)Oc3c(C)c(O)c4c(O)c(c(C=NN5CCN(C)CC5)c(O)c4c3C2=O)NC(=O)C(C)=CC=C[C@H](C)[C@H](O)[C@@H](C)[C@@H](O)[C@@H](C)[C@H](OC(C)=O)[C@H]1C	inactive
CC1NC(C(=O)O)Cc2c1[nH]c1ccccc21 (stereo unspecified)	inactive
O=C1N[C@@H](Cc2c[nH]c3ccccc23)C(=O)N[C@H]1Cc1ccccc1	inactive
C=CC(O)CCCCC (stereo unspecified)	inactive
COc1cc(O)cc2c1[C@@H]1Oc3c(ccc(O)c3CC=C(C)C)[C@@H]1CO2	inactive
COc1cc(-c2oc3cc(O)cc(O)c3c(=O)c2O[C@@H]2O[C@H](CO)[C@@H](O)[C@H](O)[C@H]2O)cc(OC)c1O	inactive
CCCCCCCCCOC(C)=O	inactive
CC1(C)O[C@@H]1COc1c2ccoc2cc2oc(=O)ccc12	inactive
CC(C)(COP(=O)(O)OP(=O)(O)OC[C@H]1O[C@@H](n2cnc3c(N)ncnc32)[C@H](O)[C@@H]1OP(=O)(O)O)[C@H](O)C(=O)NCCC(=O)NCCS	inactive
CCCCc1ccc(O)cc1	inactive
O=C(OCCc1ccccc1)c1ccccc1	inactive
O=C(O)c1cccc(C(=O)O)n1	inactive
COc1ccc(CCC(N)=O)cc1OC	inactive
CC1(C)CCC[C@@]2(C)CC=C(C(=O)O)[C@@H]3C[C@]312	inactive
CCCCCCCCCCCCCC	inactive
CC(=O)O[C@@H]1[C@H]2CC[C@@H]3[C@]1(C[C@@H](OC(C)=O)[C@@]1(O)C([C@@H]4O[C@@H]4C1(C)C)[C@]3(C)O)C[C@@]2(C)O (stereo partly specified)	inactive
O=C(/C=C/c1ccccc1)NCCc1cnc[nH]1	inactive
COc1c2c(nc3occc13)C(CC=C(C)C)(OC)C(O)CC2 (stereo unspecified)	inactive
ClC1=C(Cl)[C@]2(Cl)[C@@H]3[C@@H](Cl)[C@H]4O[C@H]4[C@@H]3C1(Cl)C2(Cl)Cl	inactive
O=C(O)[C@@H]1Cc2c([nH]c3ccccc23)C2CCC(=O)N21 (stereo partly specified)	inactive
COc1ccc2c3c([nH]c2c1)C(C)NCC3 (stereo unspecified)	inactive

Assay: qHTS for Inhibitors of the Functional Ribonucleoprotein Complex (vRNP) of Lassa (LASV) Arenavirus: Viability assay - alamar blue signal for LASV Primary Screen (AID 1347083); further: nearly all actives have a fitted effect of over 80% in size; further: potency means the concentration at half of the fitted maximal effect
Conditions: cell viability, alamar blue fluorescence (LASV minigenome counter-screen); series mostly up to 57.5 µM

Compound	Potency	activity change, negative = reduced viability
Nc1nc(Cl)nc2c1ncn2[C@@H]1O[C@H](CO)[C@@H](O)[C@H]1F	2170 nM (active)	–
COc1ccc([C@H]2c3cc(OC)c(OC)cc3C[C@@H](C)[C@@H]2C)cc1OC	inactive	–
O=C(Nc1ccccc1Br)N[C@@H]1CCN(c2ccc(C(F)(F)F)cn2)C1	inactive	–
Cc1cnc(C)c(C)n1	inactive	–
CCOC(=O)c1cccc(C(=O)OCC)n1	inactive	–
O=C(NC(Cc1ccccc1)C(=O)O)c1ccccc1 (stereo unspecified)	inactive	–
COc1cc(C)cc(C(=O)O)c1C1=C(O)c2cccc(O)c2C(=O)C1=O	inactive	–
O=C(NCO)c1cccnc1	inactive	–
C/C=C/c1cc(OC)c2c(c1)[C@H](C)[C@@H](c1ccc(O)c(OC)c1)O2	inactive	–
COC(=O)c1ccccc1OC	inactive	–
CC(C)(O)[C@H](O)COc1c2occc2cc2ccc(=O)oc12	inactive	–
C[C@H]1[C@H](C)CC[C@]2(C)CC[C@]3(C)C(=CC(=O)C4[C@@]5(C)CC[C@H](O)C(C)(C)C5CC[C@]43C)[C@H]12 (stereo partly specified)	inactive	–
Cc1csc(NC(=O)c2sc3nc4c(c(C(F)(F)F)c3c2N)CCC4)n1	inactive	–
C[C@]12C=CC(=O)N[C@@H]1CC[C@H]1[C@H]3CC[C@@H](C(=O)Nc4cc(C(F)(F)F)ccc4C(F)(F)F)[C@@]3(C)CC[C@@H]12	inactive	–
S=C(NCc1ccccc1)NCc1ccccc1	inactive	–
CCCCC[C@H](O)/C=C/C=C/C/C=C\CCCC(=O)O	–	-19.5% [at 0.757 µM]
COC(=O)c1c(C)cc(O)c(C=O)c1O	inactive	–
O=C(c1ccccc1)N1CCCCC1	inactive	–
C/C=C(/C)C(=O)OC(C)(C)[C@@H]1Cc2c(ccc3ccc(=O)oc23)O1	inactive	–
CO[C@H]1C=CO[C@@]2(C)Oc3c(C)c(O)c4c(O)c(c(C=NN5CCN(C)CC5)c(O)c4c3C2=O)NC(=O)C(C)=CC=C[C@H](C)[C@H](O)[C@@H](C)[C@@H](O)[C@@H](C)[C@H](OC(C)=O)[C@H]1C	inactive	–
CC1NC(C(=O)O)Cc2c1[nH]c1ccccc21 (stereo unspecified)	inactive	–
O=C1N[C@@H](Cc2c[nH]c3ccccc23)C(=O)N[C@H]1Cc1ccccc1	inactive	–
C=CC(O)CCCCC (stereo unspecified)	inactive	–
COc1cc(O)cc2c1[C@@H]1Oc3c(ccc(O)c3CC=C(C)C)[C@@H]1CO2	inactive	–
